# From ChEMBL document CHEMBL3988442, “University of Dundee, Small-Polar-MMV Screening Library” (2021)
# Tests used:
# [1] = biological target: T1, Aspartate--tRNA(Asp/Asn) ligase (Mycobacterium tuberculosis (strain ATCC 25618 / H37Rv)) (UniProt P9WFW3); experiment: Assay for Asp RNA synthetase-1 from Mycobacterium tuberculosis; assay type: functional; design: scale not given: direction of the effect not stated beside the values; conditions: 30 µM; note: in the data most compounds retested in dose-response had high values
# T1 sequence (whole entry): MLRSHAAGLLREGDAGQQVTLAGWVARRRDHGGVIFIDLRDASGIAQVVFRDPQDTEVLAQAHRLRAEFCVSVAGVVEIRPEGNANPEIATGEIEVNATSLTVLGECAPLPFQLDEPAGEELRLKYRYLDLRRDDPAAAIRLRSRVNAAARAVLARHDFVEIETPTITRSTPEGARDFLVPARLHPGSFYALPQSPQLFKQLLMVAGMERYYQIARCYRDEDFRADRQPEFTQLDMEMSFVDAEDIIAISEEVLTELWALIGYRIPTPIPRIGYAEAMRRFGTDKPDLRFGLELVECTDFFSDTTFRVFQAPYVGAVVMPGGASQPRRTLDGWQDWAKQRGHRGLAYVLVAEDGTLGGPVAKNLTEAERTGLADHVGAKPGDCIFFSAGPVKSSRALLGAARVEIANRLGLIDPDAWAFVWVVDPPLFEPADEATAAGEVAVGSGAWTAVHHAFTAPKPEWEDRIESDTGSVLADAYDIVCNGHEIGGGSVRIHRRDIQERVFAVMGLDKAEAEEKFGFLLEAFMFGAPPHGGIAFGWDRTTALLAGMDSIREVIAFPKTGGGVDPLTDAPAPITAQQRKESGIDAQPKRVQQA
# [2] = biological target: Shiga toxin 2 (Escherichia coli O157:H7) (UniProt P09385+P09386); experiment: E. coli 0.157:H7 Shiga Toxin SOP - stx2 screening assay; assay type: functional; design: scale not given: direction of the effect not stated beside the values; conditions: 30 µM
SMILES,Percent Effect [1] [%],Percent Effect [2] [%]
Cc1nc(N2CCCC2)ncc1-c1cc(O)nc(N2CCCC2)n1,-6.71,-0.674
CCCNC(=O)CNc1cc(C(=O)N2CCSCC2)ccc1C,-2.64,-9.17
COCC1CCN(C(=O)c2cccc(S(=O)(=O)NC3CCCC3)c2)C1 (centres undefined),-0.437,-4.97
Cn1cc(CN2CCCC3(CCN(c4nncs4)C3)C2)cn1 (centres undefined),6.31,-11.3
Cn1ccnc1-c1cccc(NC(=O)NCCN2CCOCC2)c1,4.54,-60.9
c1ccc(Cn2cccn2)c(CNCC2CNc3ccnn3C2)c1 (centres undefined),1.88,-40.7
COc1ccc(CN2CCC3(CC2)CCN(CC2CC2)C3=O)cc1,-4.6,-2.04
CS(=O)(=O)CCC(=O)N1CCC2(CCCN(C3CCOCC3)C2=O)C1 (centres undefined),3.37,-8.62
Cc1ccc(-c2cc(C(=O)NC(C)C(=O)N3CCCCC3)on2)cc1 (centres undefined),2.34,-5.52
COCC1c2c(cnn2C)CCN1Cc1ccc(F)cc1 (centres undefined),1.28,-4.17
CC(=O)N1CCCC(c2cnc(-c3c(C)nn(C)c3C)cn2)C1 (centres undefined),-3.49,-14.1
Cc1ccc(NC(=O)c2n[nH]c(-n3cnnc3)n2)cc1C,4.15,-18.5
CCc1nc(CN(C)CC2CCN(CCO)CC2)no1,-1.64,-1.86
CN(C)CC1(O)CCN(S(=O)(=O)c2ccc(F)cc2)C1 (centres undefined),-0.491,12.7
Cc1ccc(N2CCCN(C(=O)C3(C#N)CCCCC3)CC2)nn1,-0.989,4.54
COCCNC(=O)[C@H]1C[C@@H]2CCN(c3nncs3)C[C@H]2O1,1.82,-18.8
Cc1ccc(CC2CCCN2CC(=O)NCc2cccnc2)cc1 (centres undefined),0.509,16.7
CCOC(=O)c1sc2ccsc2c1CNC(=O)C(C)(C)C#N,0.67,16.1
O=C(c1ccc2c(c1)OCO2)N1CCC[C@]2(C[C@H](OCC3CC3)CO2)C1,1.07,5.01
O=S(=O)(N1CCCCC1)N1CCc2nc(C3CCNCC3)ncc2C1,-1.74,13.4
CC(=O)NCCc1ccc(C(=O)N2CCCC2c2cnn(C)c2)cc1 (centres undefined),3.04,21.3
Cc1nn(CC(=O)N2CCCCC2Cn2cccn2)c(C)c1Cl (centres undefined),-0.127,-13.2
COc1ccccc1OCC(=O)NS(=O)(=O)c1ccccc1F,0.814,-7.18
CC(=O)N(Cc1noc(C)n1)C1CCN(Cc2ccncc2Cl)C1 (centres undefined),1.27,-3.88
O=C([C@@H]1CCO[C@@H]2CCN(Cc3cccnc3)C[C@H]21)N1CCCCO1,6.53,-26.6
Cc1cc2c(=O)n3c(nc2s1)CCN(Cc1cnn(C)c1C)CC3,-4.72,8.81

SMILES,Percent Effect [1] [%],Percent Effect [2] [%]
CN1CCc2c(C#N)c(NCc3ccco3)n3cnnc3c2C1,6.08,-1.51
O=C(NCCCNCC1CNc2ccnn2C1)c1ccccc1 (centres undefined),0.0558,-16.8
CCC(=O)N1CCc2[nH]cnc2C12CCN(C(=O)CCS(C)(=O)=O)CC2,-0.836,9.19
CN(Cc1ccc(Cl)s1)C(=O)NCc1nnc2n1CCC2,0,27.4
c1ccc(-c2ccc(C3CNCCO3)nc2)cc1 (centres undefined),7.81,-59.5
CN1CCN(Cc2nnc(C3CCN(CC4CC4)CC3)n2C)CC1,-0.891,2.65
Cc1nnc(NC(=O)NCc2cc(F)cc(F)c2)s1,4.55,29.7
O=C(Cc1cccnc1)N1CCC(OCc2ccccc2)CC1,-3.5,7.67
COc1cccc(NC(=O)N(CCO)Cc2ccsc2)c1,-1.36,-14.3
COc1ccc(CC(=O)N2CCCCC2Cn2cccn2)cc1OC (centres undefined),-2.34,-6.84
COC(=O)c1cccc(NC(=O)CCn2nc(-c3cccs3)oc2=O)c1,1.89,18.1
CN(C(=O)CCNC(=O)NC1CCCCC1)c1ccccc1,-1.38,4.9
CCc1ccc(C(=O)N2CCC(c3nncn3CC)CC2)cc1,-2.16,7.54
CCN1CCC(CNCc2cc(OC)ccc2OC)C1 (centres undefined),-3.93,-21.3
Cc1cnn(CC2CCCN2CCCc2nc3ccccc3o2)c1 (centres undefined),1.34,-14.6
Cc1ccc(C(CNC(=O)NCc2cc[nH]n2)N2CCOCC2)o1 (centres undefined),0.256,-34.1
CC(=O)Nc1ccc(-n2ccc3nc(N4CCCC4)ncc3c2=O)cc1,4.09,-9.95
O=C(NCCn1ccnc1)NCC(c1ccco1)N1CCCCC1 (centres undefined),1.79,22.2
CC(C)c1nn(C)c(N(C)C)c1CNCc1cccc(CN(C)C)c1,2.36,31.8
O=C(NCc1cccnc1)C1=NOC2(CCN(S(=O)(=O)C3CC3)C2)C1 (centres undefined),-3.41,-21.8
CNc1ccc(CC2CCCN(C(=O)c3cncnc3C)C2)nn1 (centres undefined),0.485,29.8
COc1ccc(CNC(=O)C2(C#N)CCCC2)cc1,2.12,8.48
O=C(c1ccc(-n2cccn2)nc1)N1CCCN(c2cccnn2)CC1,-4.61,3.17
Cc1ncc(CN(C)C2CCCN(Cc3noc(C4CC4)n3)C2)s1 (centres undefined),-2.9,11.1
Cc1noc(CN2CCN(CC(C)O)CC2)n1 (centres undefined),-2.18,-6.53
CCN1CCC(NC(=O)CN2CCc3c(ncn3C)C2)CC1,-4.88,19.9

SMILES,Percent Effect [1] [%],Percent Effect [2] [%]
CCC(O)CN1CCN(C(=O)c2ccnc(N(C)C)c2)CC1 (centres undefined),-4.29,-17.1
Cc1ccoc1-c1nnc(CN2CCn3c(nnc3C3CC3)C2)o1,-2.98,-36.6
CC(C)c1nc(C2CCCN2Cc2ccno2)no1 (centres undefined),1.46,1.7
Cc1ncc2c(n1)CN(Cc1nnc(Cc3ccccc3)o1)CC2,0.379,-26.9
CN(Cc1ccc2c(c1)OCCO2)C(=O)Cn1cccnc1=O,-2.54,-20.6
Cc1nn(C)c(Cl)c1C1CCCN1CCc1ccccn1 (centres undefined),1.79,-0.4
CCc1ncncc1C(=O)N1CCOC(c2nc(C)n[nH]2)C1 (centres undefined),-4.06,0.443
CCC1=N[C@@]2(CC[C@@H]3CN(C(=O)Nc4ccc(F)cc4)C[C@@H]32)C(=O)N1,0.408,5.29
NC(=O)CCOc1nc(-c2ccccc2Cl)no1,-4.51,-35.8
CCc1ncc(CN(C)C(=O)Nc2cccnc2N2CCCC2)s1,2.75,-14.5
c1cnc(-c2nc(CN3CCCC(Cn4cncn4)C3)cs2)nc1 (centres undefined),-1.55,20.5
CCc1ncc(C(=O)N2CCCCC2Cn2cccn2)s1 (centres undefined),-4.28,15.5
CCS(=O)(=O)N1C[C@H]2CCC[C@@]2(COc2ccccn2)C1,3.6,2.64
Cc1nnc2n1CCN(Cc1csc(CC(=O)N(C)C)n1)C2,2.24,5.11
O=C(NCC1CC1)C1=NOC2(CCN(Cc3ccc4c(c3)OCO4)C2)C1 (centres undefined),2.18,-49.8
Cc1cccc(C(=O)NCc2ccc(N3CCCCC3)nc2)n1,2.43,-10.8
Cc1ccc(NC(=O)N(C)Cc2cnn(C)c2)cc1OCC(F)F,5.84,-4.22
Cc1ccccc1C(=O)NCc1ccc(N2CCNC(=O)C2)cc1,0.212,-90.8
O=C(Cc1cccc(F)c1)N1CCCCC1c1ccn2ccnc2n1 (centres undefined),-2.63,-7.82
CC(=O)N1CCCC1c1cccc(Cc2ccc(F)cc2)n1 (centres undefined),-5.96,5.81
CCCc1noc(CN2CCCC2c2c(C)nn(C)c2OC)n1 (centres undefined),-5.33,4.3
Cc1ccsc1CN(CCN(C)C)Cc1ccccn1,-0.167,1.36
CN1CC(c2ccccc2)CC12CCN(C(=O)c1ccc(F)cc1)CC2 (centres undefined),-1.84,11.8
CCn1c(C)nnc1CN(C)C1CCN(CCn2cccn2)C1 (centres undefined),1.41,12.1
COc1cc(C)ccc1OCCC(=O)N1CCCC1Cn1cccn1 (centres undefined),2,12.8
Cc1cc(C(=O)N2CCCC2c2nnc3n2CCCCC3)no1 (centres undefined),-2.81,-2.64

SMILES,Percent Effect [1] [%],Percent Effect [2] [%]
O=C(c1cccnc1)N1CC[C@H](OCC2CC2)[C@@H]1Cc1cccnc1,3.76,-13.7
Cc1cc(C)c(CNC(=O)N2CCN(c3ncccn3)CC2)c(=O)[nH]1,-0.7,-6.87
CCOc1cccc(C(=O)NCCC(=O)Nc2ccncc2)c1,-3.32,-80.5
CCOCC1CN(S(C)(=O)=O)Cc2ncn(CC3CC3)c21 (centres undefined),-0.663,-6.21
CN(C)C(=O)[C@@H]1CCO[C@@H]2CCN(CCc3ccccc3)C[C@@H]21,-3.08,1.17
Cc1cccc(CS(=O)(=O)NCC(O)Cc2ccccc2)c1 (centres undefined),-8.39,0.958
Cc1nn(CC(=O)N2CCN(c3ccccc3F)CC2)c(C)c1Cl,8.8,-39.1
CC(O)CN1CCC(CNCc2cccc(Br)c2)CC1 (centres undefined),-1.97,18.9
Cn1ccnc1CN1CCC2(CC1)CC(Oc1cccnc1)C2,0.874,-18.2
NC(=O)CC1CCN(C(=O)CCOc2ccc(Cl)cc2)CC1,-1.03,32.7
Cc1occc1C(=O)N1CC[C@@H](N2CCOCC2)[C@@H]1Cc1ccccc1,7.49,6.03
Cc1ccc(NC2CCN(C(=O)c3cccc(F)c3F)CC2)nn1,-4.5,-17
CC(=O)N(Cc1ncc(C(C)C)o1)C1CCN(CCn2cccn2)C1 (centres undefined),-1.37,3.59
O=C(c1cc(=O)[nH]c(=O)[nH]1)N1CCCCC1c1ccc(F)cc1 (centres undefined),0.947,-12.6
Cc1ncsc1CN1C[C@H](C(=O)N2CCCO2)[C@@H]2CCO[C@@H]2C1,-1.48,-4.78
CN(Cc1ccc(Cl)s1)C(=O)c1cccc(OCC(N)=O)c1,-2.2,0.368
CN1CCN(Cc2cnc3n2CCN(Cc2cccs2)C3)CC1,5.52,-18.8
CCc1cnc2c(c1Nc1ccc(OC)cc1)c(=O)n(C)c(=O)n2C,0.831,-12.8
Cc1cc(C2CCCN(C(=O)c3ccc(C)[nH]c3=O)C2)n[nH]1 (centres undefined),-1,3.9
Cc1noc(Cl)c1CCC(=O)N1CCC(CC(N)=O)CC1,0.618,17.9
CCN1C(=O)CCC12CCCN(Cc1nccs1)CC2 (centres undefined),2.52,1.68
CCc1noc(C(C)N2CCN(c3ccc(C#N)cn3)CC2)n1 (centres undefined),-2.49,-26.5
Cc1ccc2c(n1)N(CCn1cccn1)CCN(C(=O)CC1CC1)C2,-3.03,2.2
CCOCC(O)CN1CCN(C(=O)c2cc(F)ccc2C)CC1 (centres undefined),-0.759,9.83
